Test results published in PubChem BioAssay AID1332 (Southern Research Institute, 2008).
≈ marks a conversion by molar mass, not a printed value. Among all 1,100 compounds or so, about 170 (15%) were called active. No rule for the calls is given here. These entries were drawn from the full list.

Assay: Mycobacterium tuberculosis H37Rv growth inhibition, confirmatory dose response, cytotoxicity (AID 1332);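 as to CC50: Vero cells exposed to compounds for 72 hours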;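 as to IC50: bacteria incubated 7 days before adding Alamar blue readout reagent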
Settings: M. tuberculosis H37Rv growth inhibition; CC50: measured here: Vero cell cytotoxicity; IC50: measured here: IC50 H37Rv replicates

| Compound | IC50 | outcome | CC50 |
| --- | --- | --- | --- |
| Cc1onc(-c2ccccc2Cl)c1C(=O)N[C@@H]1C(=O)N2[C@@H]1SC(C)(C)[C@@H]2C(=O)O | > 20 µg/mL | inactive |  |
| COc1ccc(C(=O)c2ccccc2)c(O)c1 | > 20 µg/mL | inactive |  |
| C[C@H]1O[C@@H](OC2CC[C@]3(C=O)[C@H]4CC[C@]5(C)[C@@H](C6=CC(=O)OC6)CC[C@]5(O)[C@@H]4CC[C@]3(O)C2)C[C@H](O)[C@@H]1O (stereo not given in full) | > 20 µg/mL | inactive | 2.54 µg/mL (≈ 4.75 µM) |
| NCC1CCC(C(=O)O)CC1 (stereo not given) | > 20 µg/mL | inactive |  |
| O=C(O)C1(O)C[C@H](O)C(O)[C@@H](O)C1 (stereo not given in full) | > 20 µg/mL | inactive |  |
| COC(=O)[C@H]1[C@H]2C[C@@H]3c4[nH]c5cc(OC)ccc5c4CCN3C[C@H]2C[C@@H](OC(=O)c2cc(OC)c(OC)c(OC)c2)[C@@H]1OC | 2.32 µg/mL (≈ 3.81 µM) | active |  |
| COc1ccc(C(=O)c2ccccc2O)c(O)c1 | > 20 µg/mL | inactive |  |
| CCn1cc(C(=O)O)c(=O)c2cc3c(cc21)OCO3 | > 20 µg/mL | inactive |  |
| O=C1C(CCS(=O)c2ccccc2)C(=O)N(c2ccccc2)N1c1ccccc1 (stereo not given) | > 20 µg/mL | inactive |  |
| NCc1ccc(S(N)(=O)=O)cc1 | > 20 µg/mL | inactive |  |
| CNCCC(Oc1ccccc1OC)c1ccccc1 (stereo not given) | > 20 µg/mL | inactive |  |
| COc1cc(C(=O)OCCCN2CCCN(CCCOC(=O)c3cc(OC)c(OC)c(OC)c3)CC2)cc(OC)c1OC | > 20 µg/mL | inactive |  |
| c1ccc(CNc2ncnc3nc[nH]c23)cc1 | > 20 µg/mL | inactive |  |
| CCN1CCC[C@H]1CNC(=O)c1c(OC)ccc(Br)c1OC | > 20 µg/mL | inactive |  |
| CC[C@H]1OC(=O)[C@H](C)[C@@H](O[C@H]2C[C@@](C)(OC)[C@@H](O)[C@H](C)O2)[C@H](C)[C@@H](O[C@@H]2O[C@H](C)C[C@H](N(C)C)[C@H]2O)[C@](C)(O)C[C@@H](C)[C@@H]2N[C@@H](COCCOC)O[C@H]([C@H]2C)[C@]1(C)O | 1.33 µg/mL (≈ 1.59 µM) | active |  |
| CC1=CC(=O)C2=C(C)C[C@H](O)[C@@H]3[C@H](OC(=O)[C@H]3C)[C@@H]12 | > 20 µg/mL | inactive |  |
| Fc1ccc([C@@H]2CCNC[C@H]2COc2ccc3c(c2)OCO3)cc1 | 13.1 µg/mL (≈ 39.7 µM) | active | 4.88 µg/mL (≈ 14.8 µM) |
| CCCNC(C)C(=O)Nc1c(C)csc1C(=O)OC (stereo not given) | > 20 µg/mL | inactive |  |
| NC[C@@H]1O[C@H](O[C@H]2[C@@H](O)[C@H](O[C@@H]3[C@@H](O)[C@H](N)C[C@H](N)[C@H]3O[C@H]3O[C@H](CN)[C@@H](O)[C@H](O)[C@H]3N)O[C@@H]2CO)[C@H](N)[C@@H](O)[C@@H]1O | > 20 µg/mL | inactive |  |
| C[C@]12CC[C@@H]3c4ccc(O)cc4CC[C@H]3[C@@H]1C[C@@H](O)[C@@H]2O | > 20 µg/mL | inactive |  |
| CC[N+](CC)(CC(=O)Nc1c(C)cccc1C)Cc1ccccc1 | > 20 µg/mL | inactive |  |
| CN1CCCCC1CCN1c2ccccc2Sc2ccc(S(C)=O)cc21 (stereo not given) | > 20 µg/mL | inactive |  |
| CO[C@H]1C[C@H](O[C@H]2[C@H](C)[C@@H](O[C@@H]3O[C@H](C)C[C@H](N(C)C)[C@H]3O)[C@@H](C)C[C@@]3(CO3)C(=O)[C@H](C)[C@@H](O)[C@@H](C)[C@@H](C)OC(=O)[C@@H]2C)O[C@@H](C)[C@@H]1O | > 20 µg/mL | inactive |  |

| Compound | IC50 | outcome | CC50 |
| --- | --- | --- | --- |
| NC[C@H]1O[C@H](OC2[C@@H](N)C[C@@H](N)[C@H](O)[C@H]2O[C@@H]2O[C@H](CO)[C@@H](O)[C@H]2O)[C@H](N)[C@@H](O)[C@@H]1O (stereo not given in full) | > 20 µg/mL | inactive |  |
| CC[C@@H](C(=O)[C@@H](C)[C@@H](O)[C@H](C)CCc1ccc(C)c(O)c1C(=O)O)[C@H]1O[C@](CC)([C@H]2CC[C@](O)(CC)[C@H](C)O2)C[C@@H]1C | 6.19 µg/mL (≈ 10.5 µM) | active | > 6 µg/mL |
| CC(=O)Oc1ccccc1C(=O)Oc1ccccc1C(=O)O | > 20 µg/mL | inactive |  |
| CCCCN(CCCC)CCCOC(=O)c1ccc(N)cc1 | > 20 µg/mL | inactive |  |
| C=C1[C@@H](O)[C@]23C[C@@H]1[C@@H](O)C[C@H]2[C@@]12C4[C@@H]3C[C@@H]1[C@@](C)(CC[C@@H]2O)CN4CC | > 20 µg/mL | inactive |  |
| CC(=O)N(CC(C)C(=O)O)c1c(I)cc(I)c(N)c1I (stereo not given) | > 20 µg/mL | inactive |  |
| Clc1ccc(C(OCCN2CCCCC2)c2ccccc2)cc1 (stereo not given) | > 20 µg/mL | inactive | > 6 µg/mL |
| CN(C)[C@@H]1C(=O)C(C(N)=O)=C(O)[C@@]2(O)C(=O)C3=C(O)c4c(O)cccc4[C@@](C)(O)[C@H]3[C@H](O)[C@@H]12 | > 20 µg/mL | inactive |  |
| CCOC(=O)Oc1c(OC)cc(C(=O)O[C@@H]2C[C@@H]3CN4CCc5c([nH]c6cc(OC)ccc56)[C@H]4C[C@@H]3[C@H](C(=O)OC)[C@H]2OC)cc1OC | 7.94 µg/mL (≈ 11.9 µM) | active |  |
| CCN(CC)CCNC(=O)c1cc(Cl)c(N)cc1OC | > 20 µg/mL | inactive |  |
| COC(=O)C1=CO[C@@H](C)[C@H]2CN3CCc4c([nH]c5ccccc45)[C@@H]3C[C@H]12 | > 20 µg/mL | inactive |  |
| C/C=C(\C)C(=O)O[C@H]1[C@H](OC(C)=O)[C@@]2(CO)C(CC1(C)C)C1=CC[C@@H]3[C@@]4(C)CC[C@H](O[C@@H]5O[C@H](C(=O)O)[C@@H](O[C@@H]6O[C@H](CO)[C@@H](O)[C@H](O)[C@H]6O)[C@H](O)[C@H]5O[C@@H]5O[C@H](CO)[C@@H](O)[C@H](O)[C@H]5O)[C@](C)(CO)C4CC[C@@]3(C)[C@]1(C)C[C@H]2O (stereo not given in full) | > 20 µg/mL | inactive |  |
| C[C@]12C=CC(=O)C=C1CC[C@@H]1[C@@H]2[C@@H](O)C[C@@]2(C)[C@H]1CC[C@]2(O)C(=O)CO | > 20 µg/mL | inactive |  |
| CC[C@H]1OC(=O)[C@H](C)[C@@H](O[C@H]2C[C@@](C)(OC)[C@@H](O)[C@H](C)O2)[C@H](C)[C@@H](O[C@@H]2O[C@H](C)C[C@H](N(C)C)[C@H]2O)[C@](C)(O)C[C@@H](C)C(=O)[C@H](C)[C@@H](O)[C@]1(C)O | 1.7 µg/mL (≈ 2.32 µM) | active |  |
| COc1ccc2cc3[n+](cc2c1OC)CCc1cc2c(cc1-3)OCO2 | > 20 µg/mL | inactive |  |
| CC(C)(C)CC(C)(C)c1ccc(OCOCCOCCO)c(Cc2cc(C(C)(C)CC(C)(C)C)cc(Cc3cc(C(C)(C)CC(C)(C)C)ccc3OCOCCOCCO)c2OCOCCOCCO)c1 | > 20 µg/mL | inactive |  |
| CC(C)NC[C@@H](O)COc1cccc2ccccc12 | > 20 µg/mL | inactive |  |
| CNCC(O)C(O)C(O)C(O)CO (stereo not given) | > 20 µg/mL | inactive |  |
| CCCCOc1cc(C(=O)NCCN(CC)CC)c2ccccc2n1 | > 20 µg/mL | inactive |  |
| Cn1nnnc1SCC1=C(C(=O)O)N2C(=O)[C@@H](NC(=O)[C@H](O)c3ccccc3)[C@H]2SC1 | > 20 µg/mL | inactive |  |
| Cc1[nH]ccc2c1[nH]c1cc(=O)ccc12 | > 20 µg/mL | inactive | > 6 µg/mL |
| CC(C(=O)O)c1ccc(C(=O)c2ccccc2)s1 (stereo not given) | > 20 µg/mL | inactive |  |
| CNCC(O)c1ccc(OC(=O)C(C)(C)C)c(OC(=O)C(C)(C)C)c1 (stereo not given) | > 20 µg/mL | inactive |  |

| Compound | IC50 | outcome | CC50 |
| --- | --- | --- | --- |
| NC(=O)N/N=C/c1ccc([N+](=O)[O-])o1 | 11.5 µg/mL (≈ 58 µM) | active | > 6 µg/mL |
| CN1CCC(=C2c3ccccc3C=Cc3ccccc32)CC1 | > 18.3 µg/mL | active | > 6 µg/mL |
| CCOc1ccc(Cc2nccc3cc(OCC)c(OCC)cc23)cc1OCC | > 20 µg/mL | inactive | > 6 µg/mL |
| C#C[C@]1(OC(C)=O)CC[C@H]2[C@@H]3CCC4=C[C@@H](OC(C)=O)CC[C@@H]4[C@H]3CC[C@@]21C | > 20 µg/mL | inactive |  |
| Cc1onc(-c2c(F)cccc2Cl)c1C(=O)N[C@@H]1C(=O)N2C(C(=O)O)C(C)(C)S[C@H]12 (stereo not given in full) | > 20 µg/mL | inactive |  |
| CCC(c1ccc(O)cc1)C(CC)c1ccc(O)cc1 (stereo not given) | > 20 µg/mL | inactive |  |
| NC(N)=NS(=O)(=O)c1ccc(N)cc1 | > 20 µg/mL | inactive |  |
| Nc1ccc(S(N)(=O)=O)cc1 | > 20 µg/mL | inactive |  |
| CC[C@H]1CN2CCc3cc(OC)c(OC)cc3[C@@H]2C[C@@H]1C[C@H]1NCCc2cc(O)c(OC)cc21 | > 20 µg/mL | inactive | < 0.023 µg/mL |
| O=C(O)CCC(=O)Nc1ccc(S(=O)(=O)Nc2nccs2)cc1 | > 20 µg/mL | inactive |  |
| CN1CCC(=C2c3ccccc3Sc3ccccc32)CC1 | 18 µg/mL (≈ 61.5 µM) | active |  |
| COC(=O)[C@H]1[C@H]2C[C@@H]3c4[nH]c5cc(OC)ccc5c4CCN3C[C@H]2C[C@@H](OC(=O)/C=C/c2cc(OC)c(OC)c(OC)c2)[C@@H]1OC | 4.23 µg/mL (≈ 6.67 µM) | active | > 6 µg/mL |
| Cn1cnc([N+](=O)[O-])c1Sc1ncnc2nc[nH]c12 | 13.1 µg/mL (≈ 47.2 µM) | active | > 6 µg/mL |
| CCN(CC)CCOC(=O)C(c1ccccc1)c1ccccc1 | > 20 µg/mL | inactive |  |
| C[N+]1(C)CCC[C@H]1C(=O)[O-] | > 20 µg/mL | inactive |  |
| CC(=O)[C@H]1CC[C@H]2[C@@H]3C=CC4=CC(=O)CC[C@@]4(C)[C@@H]3CC[C@]12C | > 20 µg/mL | inactive |  |
| C[C@H](N)[C@H](O)c1cccc(O)c1 | > 20 µg/mL | inactive |  |
| NC[C@@H]1O[C@H](O[C@H]2[C@@H](O)[C@H](O[C@@H]3[C@@H](O)[C@H](N)C[C@H](N)[C@H]3OC3O[C@H](CO)[C@@H](O)[C@H](O)[C@H]3N)O[C@@H]2CO)[C@H](N)[C@@H](O)[C@@H]1O (stereo not given in full) | 19.8 µg/mL (≈ 32.1 µM) | active |  |
| O=C(O)[C@@H]1[C@H]2C[C@H]3c4[nH]c5ccccc5c4CCN3C[C@@H]2CC[C@@H]1O | > 20 µg/mL | inactive |  |
| CO[C@H]1C[C@H](O[C@H]2[C@H](C)[C@@H](O[C@@H]3O[C@H](C)C[C@H](N(C)C)[C@H]3OC(C)=O)[C@@H](C)C[C@@]3(CO3)C(=O)[C@H](C)[C@@H](OC(C)=O)[C@@H](C)[C@@H](C)OC(=O)[C@@H]2C)O[C@@H](C)[C@@H]1OC(C)=O | > 20 µg/mL | inactive |  |
| C=C[C@]12CN(C)[C@@H]3[C@H]4COC(CC41)[C@]1(C(=O)Nc4ccccc41)[C@@H]32 | > 20 µg/mL | inactive |  |
